{"source": "PubChem BioAssay AID2685", "about": "(National Center for Advancing Translational Sciences (NCATS), 2010)", "note": "The whole screen tested about 320,000 compounds, of which about 2,100 (0.66%) were called active. About 53% were inconclusive and are not listed. The call rests on the fitted dose curve; in most records, active means well fitted inhibition curve with a large enough effect in the signal ratio, with a control signal flat (not every such curve was filed as active); inconclusive means small, poorly fitted or top-dose-only effect, or effect the other way, or a change in a side signal; inactive means flat fitted curve, though single readings scatter; the % refers to the signal ratio. For the sample, actives were picked, then their nearest neighbours and some compounds at random. Potency means the concentration at half of the fitted maximal effect.", "data": [{"experiment": "qHTS Assay for Lipid Storage Modulators in Drosophila S3 Cells;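 on cell number change: cells counted by Cell Tracker Red CMTPX staining in the red channel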; on lipid storage change, negative = inhibition: on the % scale 0 is the no-effect control and ±100 the full control effect", "conditions": "BODIPY lipid droplet fluorescence, 18-24 h, cells fed with added oleic acid; cell number change: measured here: cell count max response; series mostly up to 46.1 µM; lipid storage change, negative = inhibition: at the top concentration", "method_in_brief": "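Drosophila S3 cells got compounds at several concentrations plus oleic acid (400 uM solution). Laser-scanning cytometry with 488 nm excitation read lipid droplets at 500-530 nm and cells at 575-640 nm. Percent activity was relative to 20 uM Triacsin C.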", "units": {"cell number change": "%"}, "values": [{"smiles": "Cc1ccsc1/C=N/n1cnnc1", "lipid storage change, negative = inhibition": "-1.09% (inactive)", "cell number change": 4.23}, {"smiles": "COc1ccc(CCNC(=O)C2CCN(C(=O)c3ccc(Br)cc3)CC2)cc1", "Potency": "5.8 µM (active)", "cell number change": -9.49}, {"smiles": "COc1ccc(CCN(Cc2cc3ccc(C)cc3[nH]c2=O)C(C)=O)cc1OC", "lipid storage change, negative = inhibition": "19.7% (inactive)"}, {"smiles": "CCOc1ccc(-n2c(=O)cc(N3CCN(c4ccc(F)cc4)CC3)[nH]c2=O)cc1", "lipid storage change, negative = inhibition": "20.6% (inactive)", "cell number change": 10.6}, {"smiles": "COc1cc(/C=C/C(=O)OCC(=O)N(C)C2CCS(=O)(=O)C2)ccc1OC(F)F", "note": "(configuration not stated)", "lipid storage change, negative = inhibition": "-10.5% (inactive)", "cell number change": 9.45}, {"smiles": "Cc1cccc(N(C)S(=O)(=O)c2ccc3[nH]c(=O)c(=O)[nH]c3c2)c1", "lipid storage change, negative = inhibition": "-8.22% (inactive)", "cell number change": -11.4}, {"smiles": "CCN1CCN(C(=O)c2cc(COc3ccc4ncccc4c3)on2)CC1", "outcome": "inactive", "cell number change": -6.54}, {"smiles": "O=C1OCCC1Sc1nnc(-c2ccc3c(c2)OCO3)o1", "note": "(configuration not stated)", "lipid storage change, negative = inhibition": "5.11% (inactive)", "cell number change": 15.3}, {"smiles": "CCc1nc(C)cn1S(=O)(=O)c1ccc([N+](=O)[O-])cc1", "outcome": "inactive", "cell number change": 7.81}, {"smiles": "O=C(NCCc1c[nH]c2ccccc12)C(=O)NCC(c1ccco1)N1CCN(c2ccccc2)CC1", "note": "(configuration not stated)", "lipid storage change, negative = inhibition": "20.1% (inactive)", "cell number change": -12.5}, {"smiles": "COc1ccc(/C=C/C(=O)c2ccc([N+](=O)[O-])o2)cc1", "lipid storage change, negative = inhibition": "-7.12% (inactive)", "cell number change": 5.86}, {"smiles": "O=C(Cc1ccccc1)NN1C(=O)C2C3C=CC([C@@H]2C1=O)C31CC1", "note": "(some centres not stated)", "lipid storage change, negative = inhibition": "-2.59% (inactive)", "cell number change": -3.77}, {"smiles": "CC(C(=O)Nc1cc(C(F)(F)F)ccc1N1CCOCC1)N1C(=O)C2CC=CCC2C1=O", "note": "(configuration not stated)", "Potency": "1.46 µM (active)", "cell number change": -1.98}, {"smiles": "CCOc1cc(/C=C2\\SC(=S)N(N3CCOCC3)C2=O)ccc1O", "lipid storage change, negative = inhibition": "-7.43% (inactive)", "cell number change": -15.1}, {"smiles": "O=C(Nc1ccc(F)cc1)c1cccc(N2C(=O)C3C4C=CC(C4)C3C2=O)c1", "note": "(configuration not stated)", "outcome": "inactive", "cell number change": -17.9}, {"smiles": "CC(=O)Nc1ccc(C(=O)/C=C/c2ccco2)cc1", "lipid storage change, negative = inhibition": "9.95% (inactive)", "cell number change": -0.499}, {"smiles": "CCc1ccccc1NC(=S)N(CCN1CCCCC1)Cc1ccco1", "lipid storage change, negative = inhibition": "-1.49% (inactive)", "cell number change": 5.79}, {"smiles": "CC(Oc1ccc2c(-c3ccccc3)cc(=O)oc2c1)C(=O)NCC1CCC(C(=O)O)CC1", "note": "(configuration not stated)", "lipid storage change, negative = inhibition": "-7.92% (inactive)"}, {"smiles": "CC1(C)Cc2c(cnn2-c2ccc(F)cc2)C(NC(=O)C2=NNC(=O)CC2)C1", "note": "(configuration not stated)", "outcome": "inactive"}, {"smiles": "CO/N=C/CC(=O)Nc1ccc(F)cc1F", "lipid storage change, negative = inhibition": "1.73% (inactive)", "cell number change": 16.8}, {"smiles": "O=C(COc1ccc(Br)cc1)NCCCn1ccnc1", "lipid storage change, negative = inhibition": "-17.2% (inactive)", "cell number change": 9.25}, {"smiles": "C=CCn1c(-c2cccc(OC)c2OC)n[nH]c1=S", "cell number change": 6.07, "lipid storage change, negative = inhibition": "16.6% [at 9.22 µM] (inactive)"}, {"smiles": "O=C(CCc1nnc2ccc(NCc3ccccc3Cl)nn12)NC1CCCC1", "lipid storage change, negative = inhibition": "2.54% (inactive)", "cell number change": 3.96}, {"smiles": "CCC(NC(=O)Nc1nnc(C(F)(F)F)s1)(C(F)(F)F)C(F)(F)F", "Potency": "16.4 µM (active)", "cell number change": -12.6}, {"smiles": "Cc1sc2ncnc(NCc3ccccc3)c2c1C", "outcome": "inactive"}, {"smiles": "COc1ccccc1CN1CCN(Cc2nc(Cc3ccccc3)no2)CC1", "lipid storage change, negative = inhibition": "6.75% (inactive)", "cell number change": -11.2}, {"smiles": "CCN(C(=O)COC(=O)CCOc1ccccc1)c1c(N)n(Cc2ccccc2)c(=O)[nH]c1=O", "lipid storage change, negative = inhibition": "6.7% (inactive)", "cell number change": 3.61}, {"smiles": "CC(=O)N1N=C(c2ccncc2)OC12CCCC2", "Potency": "16.4 µM (active)", "cell number change": -12.2}, {"smiles": "COc1cc2c(C(=O)N(C)c3ccc(F)cc3)cn(C)c(=O)c2cc1OC", "lipid storage change, negative = inhibition": "19.8% (inactive)", "cell number change": -28.8}, {"smiles": "CC(C)=C(NC(=O)c1ccccc1)C(=O)NC(Cc1ccccc1)C(=O)O", "note": "(configuration not stated)", "Potency": "1.16 µM (active)", "cell number change": -15}, {"smiles": "COCCCNC(=O)Cc1c(C)c2cc3c(cc2oc1=O)OC(C)(C)CC3", "lipid storage change, negative = inhibition": "-14.7% (inactive)", "cell number change": -2.78}, {"smiles": "CCCCCOCC(O)CCC(=O)NN", "note": "(configuration not stated)", "lipid storage change, negative = inhibition": "-1.04% (inactive)", "cell number change": -19}, {"smiles": "CCn1c(SCC(=O)N2CCCC2)nc2ccccc2c1=O", "lipid storage change, negative = inhibition": "8.17% (inactive)", "cell number change": -13.8}, {"smiles": "CCOC(=O)c1sc(=NC(=O)c2cccc(C)c2)n(C)c1C", "outcome": "inactive"}, {"smiles": "CCN1CCN(CCNC(=O)c2ccc(CS(=O)c3ccc(Cl)cc3)o2)CC1", "note": "(configuration not stated)", "outcome": "inactive"}, {"smiles": "Cc1ccc(-c2nnn(CCC(=O)N3CCCCC3C)n2)cc1", "note": "(configuration not stated)", "lipid storage change, negative = inhibition": "5.42% (inactive)", "cell number change": 10.5}, {"smiles": "O=C(NCCN1CCOCC1)c1ccncc1", "outcome": "inactive", "cell number change": -7.07}, {"smiles": "CN=C1S/C(=C\\c2c(OC)cc(OC)cc2OC)C(=O)N1C", "Potency": "0.58 µM (active)", "cell number change": -1.21}, {"smiles": "COc1ccc(C(=O)NCCc2cnc[nH]2)cc1OC", "lipid storage change, negative = inhibition": "19.2% (inactive)", "cell number change": -11.3}, {"smiles": "O=C(OCc1nc(-c2ccccc2Cl)no1)c1ccco1", "lipid storage change, negative = inhibition": "27% (inactive)", "cell number change": 1}, {"smiles": "COc1ccc(S(=O)(=O)N2CCOC2CNC(=O)C(=O)NCC(C)C)cc1", "note": "(configuration not stated)", "lipid storage change, negative = inhibition": "23.8% (inactive)", "cell number change": -19.7}, {"smiles": "Nc1c(C(=O)c2cccs2)sc2nsc(SCCN3CCCCC3)c12", "Potency": "13 µM (active)", "cell number change": 11.5}, {"smiles": "COc1ccc2nc(N3CCN(C(=O)c4ccc([N+](=O)[O-])o4)CC3)sc2c1", "Potency": "4.61 µM (active)"}, {"smiles": "Cc1ccc2nc3c(cc(C(=O)NCC4CCCO4)n3C)c(=O)n2c1", "note": "(configuration not stated)", "lipid storage change, negative = inhibition": "5.2% (inactive)", "cell number change": 19.4}, {"smiles": "COc1ccc(C(=O)NCCNc2nc3ccc(C)cc3cc2C#N)cc1OC", "lipid storage change, negative = inhibition": "19.1% (inactive)"}]}]}
